Source: PubChem BioAssay (National Center for Advancing Translational Sciences (NCATS))
Rows were chosen to be rich in hits. Some 10% of all compounds tested hit in one or more screens of this group.
Lamin A splicing = qHTS Assay for Modulators of Lamin A Splicing | HeLa LMNA splicing GFP/RFP minigene ratio, 48 h | Potency, µM (titrated, usually from 46.1 µM), for the others: at the highest dose ratio change, negative = inhibition, usual class: inhibitors | 0.01% of 200,000 active; active = well fitted inhibition curve with a large enough effect in the signal ratio, with a control signal flat, not every such curve was filed as active; inconclusive = small, poorly fitted or top-dose-only effect, or effect the other way, or a change in a side signal; the % refers to the signal ratio; note: potency is the fitted concentration of half-maximal effect
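S3 HeLa stable clones carrying a lamin A-EGFP splicing minigene plus DsRed2 were seeded at 600 cells/well in Opti-MEM with 2% FBS, pin-dosed and incubated 48 h at 37°C. Acumen cytometry (488 nm) gave the GFP/RFP total-intensity ratio.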
ALDH1A1 inh = qHTS Assay for Inhibitors of Aldehyde Dehydrogenase 1 (ALDH1A1) | Aldehyde dehydrogenase 1A1 (Homo sapiens), P00352 | Purified ALDH1A1, NADH fluorescence, propionaldehyde substrate | Potency, µM (titrated, usually from 75.3 µM), for the others: at the top dose activity, negative = inhibition, hits mostly inhibitors | 7.3% of 220,000 active;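 note: potency is the fitted concentration of half-maximal effect; plate controls were no enzyme wells and a reference inhibitor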
Target sequence (P00352 whole entry, looked up): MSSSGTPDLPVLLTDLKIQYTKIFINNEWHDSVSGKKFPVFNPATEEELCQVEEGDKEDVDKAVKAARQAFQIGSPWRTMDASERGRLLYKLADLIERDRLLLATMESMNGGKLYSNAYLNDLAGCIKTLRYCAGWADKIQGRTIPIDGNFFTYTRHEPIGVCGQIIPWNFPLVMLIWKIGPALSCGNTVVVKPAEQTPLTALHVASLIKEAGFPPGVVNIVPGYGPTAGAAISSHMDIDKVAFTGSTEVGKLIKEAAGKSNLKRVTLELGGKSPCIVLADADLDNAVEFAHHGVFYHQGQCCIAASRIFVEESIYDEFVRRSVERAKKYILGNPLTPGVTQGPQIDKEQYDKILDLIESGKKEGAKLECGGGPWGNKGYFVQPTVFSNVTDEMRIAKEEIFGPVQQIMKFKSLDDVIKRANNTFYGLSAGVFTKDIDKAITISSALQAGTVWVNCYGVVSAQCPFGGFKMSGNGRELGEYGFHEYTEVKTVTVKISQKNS
PNC assembly inh = High Content Assay for Compounds that inhibit the Assembly of the Perinucleolar Compartment; PC3M PTB-GFP, PNC prevalence imaging, 16 h; stronger effect = lower value; activity change (PNC), negative = inhibition, % at 10 µM; 3.1% of 140,000 active; AID 2417, 2010;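 active = readout at or below -70, meaning at least 70% loss of cells showing the perinucleolar compartment, a nuclear body marking cancer cells; inconclusive = readout between -30 and a set limit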;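 note: plate controls were DMSO wells for no effect and camptothecin positive control wells for full effect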
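Compounds are pinned in duplicate onto adhered PC3M cells stably expressing GFP-tagged PTB and incubated 16 h at 37 C. Cells are then fixed, nuclei stained with Hoechst, and PNC-positive cells counted.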
12-hLO inh = qHTS Assay for Inhibitors of 12-hLO (12-human lipoxygenase). Potency, µM (top dose mostly 57.1 µM), without a hit: at the highest dose activity change, negative = inhibition, hits mostly inhibitors. 0.12% of 150,000 active. purified 12-hLO, xylenol orange hydroperoxide absorbance; active = well fitted inhibition curve with a large enough effect; inconclusive = small, poorly fitted or top-dose-only effect; note: potency is the fitted concentration of half-maximal effect; nearly all actives have a fitted effect of over 55% in size
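Xylenol orange chromogenic assay: hydroperoxide from 12hLO oxidises Fe(II), giving red-shifted Fe(III)-XO absorbance. Conditions: 150 nM enzyme, 40 uM arachidonic acid, 25 mM Hepes pH 7.0, 0.01% Triton X-100, 30 min, room temperature.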
HPGD block = qHTS Assay for Inhibitors of HPGD (15-Hydroxyprostaglandin Dehydrogenase); 15-hydroxyprostaglandin dehydrogenase [NAD(+)] (Homo sapiens), P15428; Potency, µM, for inactives: top-dose activity change, negative = inhibition, usual class: inhibitors; purified HPGD, NADH fluorescence kinetic, PGE2 substrate; 4.3% of 150,000 active; note: potency is the fitted concentration of half-maximal effect
Target sequence (P15428 whole entry, looked up): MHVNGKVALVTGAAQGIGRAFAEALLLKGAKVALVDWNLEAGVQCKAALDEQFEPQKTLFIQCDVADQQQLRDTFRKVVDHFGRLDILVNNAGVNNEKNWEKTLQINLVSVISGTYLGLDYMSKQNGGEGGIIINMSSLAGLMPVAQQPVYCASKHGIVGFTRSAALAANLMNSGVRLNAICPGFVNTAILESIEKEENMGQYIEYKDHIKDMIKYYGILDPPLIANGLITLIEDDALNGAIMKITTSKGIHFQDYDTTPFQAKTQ
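20 nM HPGD preincubated 15 min at room temperature with compound in 50 mM Tris-HCl pH 8, 0.01% Tween 20. Started with 1 mM NAD+ and 30 uM prostaglandin E2; NADH fluorescence (360/450 nm) read 5 times over 30-s intervals, last minus first.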
Active calls of the source: *; ? = inconclusive; · = no result shown; [ ] = another dose, or the depositor's remark. Unless noted, calls come from the whole dose curve; as a rule, active = well fitted inhibition curve with a large enough effect (not every such curve was filed as active); inconclusive = small, poorly fitted or top-dose-only effect, or another doubt; inactive = no such curve, though single readings can be large or run the other way. Unless noted, % is set by controls: 0 for no effect and ±100 for the full control effect.

SMILES | Lamin A splicing | ALDH1A1 inh | PNC assembly inh | 12-hLO inh | HPGD block
O=C(Oc1ccccc1OC(=O)N1CCOCC1)N1CCOCC1 | 7% | 4% | 13 | -1% | 5%
Cc1cc(N2CCC(C)CC2)nc(-n2nc(C)cc2C)n1 | ? | -9% | -96* | 1% | -9%
CCN(CC)C1=CC2=CC(=C(C#N)C#N)CCC2CC1 (configuration not stated) | ? | 2.2µM* | -134* | -13% | -18%
COc1ccc2c(c1)C(=O)N(c1ccc(C)cc1C)C(=O)C2 | 6% | ? | 55 | -3% | ?
Cc1ccc(CCNC(=O)c2c(C)oc3ncnc(N4CCOCC4)c23)cc1 | -6%[46 µM] | · | · | · | ·
Cc1cccc(NC(=S)NNC(=S)NC2CCCCC2)c1C | 10%[46 µM] | 2µM* | · | · | ·
Cc1ccc(C(=O)n2c(=S)nc3ccccn32)cc1 | 4% | 22µM* | -21 | -1% | 32µM*
O=C(O)/C=C/C(=O)Nc1ccc(S(=O)(=O)N2CCCC2)cc1 | · | 22µM* | · | · | ·
Cc1ccc(NC(=O)COC(=O)C2(c3ccc(Cl)cc3)CCCC2)cc1 | ? | 10µM* | ? | -4% | -8%
Cc1[nH]nc(SCC(=O)N2CCC(C)CC2)c1[N+](=O)[O-] | 2% | 10µM* | 43 | -5% | 6.3µM*
O=C(/C=C/c1ccc(Br)o1)Nc1nccs1 | 4%[46 µM] | 22µM* | · | · | ·
CCCCCC[n+]1c(-c2ccccc2)csc1Nc1ccccc1 | -20% | -9% | ? | 0% | -5%
CCOC(=O)c1nnn(-c2nonc2N)c1CSc1ccccc1 | 2% | ? | 17 | 3% | 2%
CCN(CC)S(=O)(=O)c1ccc2c(c1)N(CC(=O)N1CCN(c3ccc(F)cc3)CC1)C(=O)CO2 | -6%[46 µM] | · | · | · | ·
C=CCN1c2ccccc2[C@]23C[C@@H](C(=O)OC)N(S(=O)(=O)c4ccc(Br)cc4)C2=NC(C(=O)OC)=C(C(=O)OC)[C@H]13 | -2%[9.22 µM] | 16%[13.5 µM] | · | -2%[11.4 µM] | -6%
CC(C)CC(=O)Nc1nnc(SCc2cc(=O)n3ccccc3n2)s1 | -6%[46 µM] | · | · | · | ·
CCN(Cc1ccccc1)C(=O)c1c(C)oc2ncn(C)c(=O)c12 | 2%[46 µM] | · | · | · | ·
CN(C)C(=O)c1ccc(-c2nc(N3CCOCC3)c3ccccc3n2)cc1 | -1% | ? | · | · | ·
CCN1C(=O)c2cccc3c(NC(=O)c4ccccc4)ccc1c23 | -8% | ? | ? | 5% | -10%
C=CCn1c(CSc2nc3ccccc3s2)n[nH]c1=S | ? | 11µM* | -27 | -5% | 18µM*
CCOCCCNC(=O)c1ccc2c(=O)n(CCc3ccc(OC)c(OC)c3)c(=O)[nH]c2c1 | -14%[46 µM] | · | · | · | ·
CC(C)OC(=O)CSc1nnc(-c2ccncc2)n1N | 9% | 5% | -24 | -1% | -3%
Cc1noc(C)c1C(=O)N1CCC[C@@]2(CCN(C(c3ccccc3)c3ccccc3)C2)C1 | · | 4% | · | -7% | -6%
C=CCNc1nc(Nc2ccc([N+](=O)[O-])cc2)nc(N2CCCC2)n1 | 7%[46 µM] | 32µM* | · | · | ·
Cc1cc(C(=O)N/N=C2\CCCc3ccccc32)c(C)o1 | -9% | -4% | -113* | 2% | -8%
SMILES | Lamin A splicing | ALDH1A1 inh | PNC assembly inh | 12-hLO inh | HPGD block
CCn1c(SCC(=O)NCC(=O)Nc2ccc(F)cc2)nnc1-c1cccs1 | -4% | 5% | -86* | 1% | -8%
CCn1c2ccccc2c2nnc(SCC(=O)NCc3cccs3)nc21 | 18% | -2% | 21 | -4% | -15%
COc1ccc(C=O)cc1COc1ccc(C)cc1[N+](=O)[O-] | ? | 10µM* | ? | -20% | -23%
COc1cc(NC(=S)NC(=O)c2ccco2)ccc1NC(=O)C(C)C | -1%[46 µM] | -11% | · | · | ·
c1coc(-c2nnc3sc(-c4cccs4)nn23)c1 | -13% | 20µM* | ? | -7% | -13%
Nc1nonc1NC(=O)CSc1ncccc1C(=O)O | 0% | -13% | -84* | 1% | -6%
COCCn1c(SCC(=O)c2c(-c3ccccc3)n(C)c3ccccc23)nnc1-c1ccncc1 | -10% | 20µM* | -3 | 0% | -9%
Cc1ccc(NC(=O)CSc2nccn2Cc2ccc3c(c2)OCO3)c(C)c1 | 0%[46 µM] | · | · | · | ·
CCOC(=O)Nc1ccc2c(CN3C(=O)NC4(CCCC4)C3=O)cc(=O)oc2c1 | -4% | ? | -100* | 1% | ?
O=C(Nc1nnc(S(=O)(=O)N2CCN(c3ccc(F)cc3)CC2)s1)c1ccc(Cl)cc1 | 2%[46 µM] | · | · | · | ·
Cc1ccc(-c2nc3ccccc3c(=O)n2Cc2ccccc2)cc1 | ? | 16µM* | ? | -2% | -3%
O=C(COC(=O)CCC(=O)c1cccs1)NCc1ccccc1 | ? | -3% | · | · | ·
N[C@@H](C(=O)O)c1ccc(O)c(C(=O)O)c1 | · | ? | · | -1% | ?
CC1CCCN(C(=S)SCC(=O)c2cc(Br)cc(Br)c2O)C1 (configuration not stated) | ? | 25µM* | · | · | ·
CO/N=C/NC(=O)c1c(OC)ccnc1Oc1ccccc1 | 3% | 6.3µM* | 37 | 4% | -8%
Cc1ccc(C(C)(C)C)cc1S(=O)(=O)NC(=O)c1ccccc1 | ? | 6% | · | · | ·
CCCN(CCC)S(=O)(=O)c1ccc(C(=O)N2CCC(=O)c3ccccc32)cc1 | ? | 18µM* | 24 | -16% | -12%
Cc1cccc(-c2nc3scc(CCNS(=O)(=O)c4ccc5c(c4)OCCO5)n3n2)c1 | 18%[46 µM] | · | · | · | ·
CCSC1=N/C(=C\c2ccc(OC)cc2)C(=O)N1 | -3% | 9.5µM* | 53 | -18% | ?
CC1(C(=O)N2CC3(CC(c4cccc([N+](=O)[O-])c4)=NO3)C[C@H]2C(=O)NCC(N)=O)CC1 (some centres not stated) | 12% | 5% | 114 | 4% | -6%
Cc1ccc(C(=O)Nc2nnc(NC(=S)Nc3ccccc3)s2)cc1 | · | 22µM* | · | · | ·
CC(C)c1nc(N2CCOCC2)c(C#N)c2c1CCCC2 | -5% | ? | 23 | -2% | ?
